Laboratory results reported in PubChem BioAssay (EPA / NIEHS).
The source made the active and inactive calls. Rule for the calls: active = hit-call score of the fitted dose curve at least 0.9, where 1 is the maximum; inactive = score below 0.9.

Test: ATG_BRE_CIS: Attagene CIS-FACTORIAL HepG2 Assay for human Bone Morphogenetic Protein (BMP) Response Element (BRE) (AID 2282933)
Conditions: HepG2 BMP response element reporter, Attagene transcription factor profiling; actives raise or lower the signal
Method: ATG_CIS is a cell-based, multiplexed-readout assay that uses HepG2, a human liver cell line, with measurements taken at 24 hours after chemical dosing in a 24-well plate.ATG_BRE_CIS is one of 52 assay component(s) measured or calculated from the ATG_CIS assay. It is designed to make measurements of mRNA induction, a form of inducible reporter, as detected with fluorescence intensity signals by Reverse transcription polymerase chain reaction (RT-PCR) and Capillary electrophoresis technology.Data from the assay component ATG_BRE_CIS was analyzed into 1 assay endpoint. This assay endpoint, ATG_BRE_CIS, was analyzed with bidirectional fitting relative to DMSO as the negative control and baseline of activity. Using a type of inducible reporter, measures of mRNA for gain or loss-of-signal activity can be used to understand the reporter gene at the transcription factor-level as they relate to the gene SMAD1. Furthermore, this assay endpoint can be referred to as a primary readout, because this assay has produced multiple assay endpoints where this one serves a reporter gene function. To generalize the intended target to other relatable targets, this assay endpoint is annotated to the dna binding intended target family, where the subfamily is Smad protein.
Human liver HepG2 cells are transiently transfected with multiple reporter transcription units (MRTUs) in 6-well plates using FuGene 6 reagent (Roche; 3 ml FuGene/1 mg DNA). The MRTU constructs are regulated by a cis-regulating element (promoter). […] A major difference between the CIS and TRANS system is that in CIS activities of endogenous TFs are measured, whereas the TRANS assay evaluates changes in activities of exogenous, chimeric NR-Gal4 proteins. […] At the end of 24 hour incubation, total RNA was isolated using TriZol reagent (Invitrogen). The isolated RNA is then reverse-transcribed using oligo(dT) primer and Mo-MLV reverse transcriptase (Invitrogen) with DNAse I (Ambion) treatment for 30 min. The one-tenth of the produced cDNA was amplified by PCR using Taq DNA polymerase (Invitrogen) and two reporter sequence-specific primers. The PCR products were fluorescently labeled by primer extension with 6-arboxyfluorescein (6-FAM) 5'-labeled reporter sequence-specific primer (2 min at 95 C, 20 s at 68 C and 10 min at 72 C) and these products were digested with 5U of HpaI (New England Biolabs) for 2h at 37 C. The fragments were purified using Qiaquick PCR columns (Qiagen), analyzed on an ABI 3130xL genetic analyzer (Applied Biosystems) with peak positions identified by using a set of X-rhodamine (ROX)-labeled MapMarker1000 molecular weight standards (BioVentures). The raw capillary electrophoresis data was processed using Attagraph software (Attagene).

Compound | outcome | AC50
CC/C(=C\C(=N/O)C(N)=O)C(C)[N+](=O)[O-] (stereo not given) | inactive | –
O=C(OC[C@H]1O[C@@H](OC(=O)c2cc(O)c(O)c(OC(=O)c3cc(O)c(O)c(O)c3)c2)[C@H](OC(=O)c2cc(O)c(O)c(OC(=O)c3cc(O)c(O)c(O)c3)c2)[C@@H](OC(=O)c2cc(O)c(O)c(OC(=O)c3cc(O)c(O)c(O)c3)c2)[C@@H]1OC(=O)c1cc(O)c(O)c(OC(=O)c2cc(O)c(O)c(O)c2)c1)c1cc(O)c(O)c(OC(=O)c2cc(O)c(O)c(O)c2)c1 | inactive | –
O=c1[nH]c2ccc(S(=O)CCN3CCC(Cc4ccc(F)cc4)CC3)cc2o1 (stereo not given) | – | 100 µM (active)
CCCC(=O)OCC | inactive | –
CCn1nc(Cc2ccccc2)cc1C1CCN(C[C@H]2C[C@H](N(C)[C@@H](C(=O)O)C(C)C)C[C@@H]2c2cccc(F)c2)CC1 | inactive | –
Cc1ccc(C)c(O)c1 | inactive | –
Cc1c(-c2cccnc2)c2ccccc2n1CCCCC(=O)O | inactive | –
CCCCCCc1ccc(O)cc1O | inactive | –
O=C(O)c1cc(N=Nc2ccc(S(=O)(=O)Nc3ccccn3)cc2)ccc1O | inactive | –
COc1cccc(-c2ccc(/C=C\CN3CCCCCC3)cc2Cl)c1 | – | 17.4 µM (active)
CCNc1ccccc1 | inactive | –
CC1=CC(=O)CC(C)(C)C1 | inactive | –
CCOC(=O)COc1ccc2c(c1)CC(NCC(O)c1cccc(Cl)c1)CC2 (stereo not given) | inactive | –
CCN(C(=O)c1cc(C)cc(OC[C@H](C)Nc2ccncc2)c1)C(C)C | inactive | –
O=P(OC(CCl)CCl)(OC(CCl)CCl)OC(CCl)CCl | – | 70.4 µM (active)
COc1ccc2sc(C(=O)Nc3nnn[nH]3)c(OC(C)C)c2c1 | – | 41.8 µM (active)
Nc1nc2ncc(CNc3ccc(C(=O)N[C@@H](CCC(=O)O)C(=O)O)cc3)nc2c(=O)[nH]1 | inactive | –
COC(=O)c1c(Cl)c(Cl)c(C(=O)OC)c(Cl)c1Cl | inactive | –
CN(C)c1ccc(N=NS(=O)(=O)O)cc1 | inactive | –
O=C(O)c1cccc(N(Cc2cccnc2)c2ccc(OC(F)F)c(OC(F)F)c2)c1 | inactive | –

Compound | outcome | AC50
CCOC(=O)CC(CC(=O)OCC)(OC(C)=O)C(=O)OCC | inactive | –
Oc1ccc2c(c1)-c1ccccc1C2 | – | 84.4 µM (active)
On1ccccc1=S | inactive | –
CC(O)CN(CCN(CC(C)O)CC(C)O)CC(C)O (stereo not given) | inactive | –
COCCOCCOCCOC | inactive | –
CCCCC(CC)COC(=O)c1ccc(C(=O)OCC(CC)CCCC)cc1 (stereo not given) | inactive | –
Cn1c(=O)c2c(ncn2C)n(C)c1=O | inactive | –
COC(=O)c1ccccc1O | inactive | –
COc1ccc(/C=C/S(=O)(=O)NC(=O)c2ccc(C)cc2Cl)cc1 | inactive | –
CNCc1ccc(NC(=O)c2c[nH]c3c2C(=O)CCC3)cc1 | inactive | –
O=C(O)c1cccc(Oc2ccccc2)c1 | inactive | –
O=C(O)CCN(C1(C(=O)NO)CCCC1)S(=O)(=O)c1ccc(Oc2ccc(F)cc2)cc1 | inactive | –
CN(C)c1ccc(Cc2ccc(N(C)C)cc2)cc1 | – | 61.9 µM (active)
CC[C@H](C)C(=O)O[C@H]1C[C@@H](C)C=C2C=C[C@H](C)[C@H](CC[C@@H]3C[C@@H](O)CC(=O)O3)[C@H]21 | inactive | –
CC(C)=CCCC(C)CCO (stereo not given) | inactive | –
NC(=O)NO | inactive | –
CC(C)c1cccc(C(C)C)c1N1C(=O)c2ccc(O)cc2C1=O | inactive | –
O=C(NS(=O)(=O)/C=C/c1ccccc1)c1ccc(F)cc1Cl | inactive | –
O=c1n(CC2CO2)c(=O)n(CC2CO2)c(=O)n1CC1CO1 (stereo not given) | inactive | –
CCCCCCCCCCCCc1ccccc1 | inactive | –
